# Tests used:
# Test in all cases: DAPPL (digital affinity profiling via proximity ligation, sequencing); 10 mM Tris-HCl pH 7.5, 50 mM NaCl, 1 mM DTT, 4% glycerol, room temperature, 30 min; GST-TFs on glutathione beads, 16-mer random dsDNA library, 0.1% formaldehyde crosslink after washing; high values mean tight binding
# [1] = target: T1, FLI1 (Homo sapiens, UniProt Q01543 1-452); conditions: protein: recombinant; tags: N-terminal GST; dsDNA, one strand shown
# T1 sequence: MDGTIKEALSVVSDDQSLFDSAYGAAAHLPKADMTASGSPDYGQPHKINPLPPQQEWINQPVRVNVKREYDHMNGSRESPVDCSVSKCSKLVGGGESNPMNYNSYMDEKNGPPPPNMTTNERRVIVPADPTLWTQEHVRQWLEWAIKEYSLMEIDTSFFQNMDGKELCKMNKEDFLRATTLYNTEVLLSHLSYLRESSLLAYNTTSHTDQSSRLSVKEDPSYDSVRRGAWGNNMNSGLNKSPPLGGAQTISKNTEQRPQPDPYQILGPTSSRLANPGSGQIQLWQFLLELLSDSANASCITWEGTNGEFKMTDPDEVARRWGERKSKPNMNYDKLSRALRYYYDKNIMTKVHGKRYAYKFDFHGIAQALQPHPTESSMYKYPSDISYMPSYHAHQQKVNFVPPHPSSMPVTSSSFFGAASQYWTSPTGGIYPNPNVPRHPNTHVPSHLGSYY
# Procedure, shortened: (§1)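 Human transcription factors were made in yeast as GST fusions, captured on glutathione beads and barcoded with DNA. With a tag-only sample included, the pool was incubated with 200 nmole of a random double-stranded 16-mer DNA library in Tris/NaCl/DTT/glycerol buffer at room temperature for 30 min, then crosslinked with 0.1% formaldehyde after washing, ligated by proximity, amplified and sequenced. For binding signal, each hexamer's read frequency for a factor is divided by its frequency for the tag-only sample.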
# [2] = target: T2, ELK1 (Homo sapiens, UniProt P19419 1-428); conditions: protein: recombinant; tags: N-terminal GST; dsDNA, one strand shown
# T2 sequence: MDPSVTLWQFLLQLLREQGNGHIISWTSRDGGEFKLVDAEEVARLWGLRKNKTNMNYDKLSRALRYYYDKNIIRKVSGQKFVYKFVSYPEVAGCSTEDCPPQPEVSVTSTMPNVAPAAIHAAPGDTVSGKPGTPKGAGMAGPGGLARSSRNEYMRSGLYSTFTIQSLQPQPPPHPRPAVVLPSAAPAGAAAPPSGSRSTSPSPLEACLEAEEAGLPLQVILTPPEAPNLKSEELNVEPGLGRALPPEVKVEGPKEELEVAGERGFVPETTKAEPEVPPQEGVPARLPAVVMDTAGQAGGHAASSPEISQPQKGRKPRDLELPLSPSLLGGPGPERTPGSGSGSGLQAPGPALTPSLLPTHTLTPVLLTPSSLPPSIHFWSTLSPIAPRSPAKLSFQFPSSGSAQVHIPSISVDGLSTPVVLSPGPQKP
# Procedure, shortened: as §1
# [3] = target: T3, GABPA (Homo sapiens, UniProt Q06546 1-454); conditions: protein: recombinant; tags: N-terminal GST; dsDNA, one strand shown
# T3 sequence: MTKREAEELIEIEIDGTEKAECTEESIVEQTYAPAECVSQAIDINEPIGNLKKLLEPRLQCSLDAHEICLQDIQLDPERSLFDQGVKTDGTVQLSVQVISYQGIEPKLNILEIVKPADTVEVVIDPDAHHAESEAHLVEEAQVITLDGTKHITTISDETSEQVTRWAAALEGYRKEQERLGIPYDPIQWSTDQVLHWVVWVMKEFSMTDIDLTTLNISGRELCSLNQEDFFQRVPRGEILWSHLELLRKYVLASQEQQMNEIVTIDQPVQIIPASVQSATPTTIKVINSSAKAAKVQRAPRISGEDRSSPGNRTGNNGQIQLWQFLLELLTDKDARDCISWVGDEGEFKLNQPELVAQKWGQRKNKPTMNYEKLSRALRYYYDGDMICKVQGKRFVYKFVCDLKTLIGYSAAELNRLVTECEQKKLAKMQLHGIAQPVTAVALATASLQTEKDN
# Procedure, shortened: as §1
# [4] = target: T4, ERG (Homo sapiens, UniProt P11308 1-479); conditions: protein: recombinant; tags: N-terminal GST; dsDNA, one strand shown
# T4 sequence: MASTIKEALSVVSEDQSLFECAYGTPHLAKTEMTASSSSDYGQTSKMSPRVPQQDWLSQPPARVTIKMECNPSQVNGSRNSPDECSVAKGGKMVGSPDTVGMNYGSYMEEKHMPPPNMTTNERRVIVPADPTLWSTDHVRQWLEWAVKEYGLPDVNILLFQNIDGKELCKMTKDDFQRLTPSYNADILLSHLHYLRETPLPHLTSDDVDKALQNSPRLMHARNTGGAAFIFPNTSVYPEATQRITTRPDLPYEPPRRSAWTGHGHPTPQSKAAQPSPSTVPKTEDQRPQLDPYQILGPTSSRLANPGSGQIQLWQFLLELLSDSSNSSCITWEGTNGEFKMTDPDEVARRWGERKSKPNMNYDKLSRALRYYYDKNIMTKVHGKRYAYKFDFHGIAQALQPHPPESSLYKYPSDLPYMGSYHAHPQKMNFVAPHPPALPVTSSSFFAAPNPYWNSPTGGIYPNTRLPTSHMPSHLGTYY
# Procedure, shortened: as §1
# [5] = target: ELF1 (Homo sapiens, UniProt P32519 1-619); conditions: protein: recombinant; tags: N-terminal GST; dsDNA, one strand shown
# Procedure, shortened: as §1
# [6] = target: T5, EHF (Homo sapiens, UniProt Q9NZC4 1-300); conditions: protein: recombinant; tags: N-terminal GST; dsDNA, one strand shown
# T5 sequence: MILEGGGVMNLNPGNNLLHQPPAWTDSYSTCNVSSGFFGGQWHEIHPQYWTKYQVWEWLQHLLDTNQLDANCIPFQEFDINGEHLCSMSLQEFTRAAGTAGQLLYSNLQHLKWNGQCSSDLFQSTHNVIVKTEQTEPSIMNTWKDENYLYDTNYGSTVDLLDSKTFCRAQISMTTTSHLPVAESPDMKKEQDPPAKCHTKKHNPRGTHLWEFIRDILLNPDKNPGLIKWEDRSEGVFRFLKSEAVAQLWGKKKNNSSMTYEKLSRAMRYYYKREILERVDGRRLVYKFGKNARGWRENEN
# Procedure, shortened: as §1
# [7] = target: SPI1 (Homo sapiens, UniProt P17947 1-270); conditions: protein: recombinant; tags: N-terminal GST; dsDNA, one strand shown
# Procedure, shortened: as §1
# [8] = target: SPIB (Homo sapiens, UniProt Q01892 1-262); conditions: protein: recombinant; tags: N-terminal GST; dsDNA, one strand shown
# Procedure, shortened: as §1
# [9] = target: T6, ELK3 (Homo sapiens, UniProt P41970 1-407); conditions: protein: recombinant; tags: N-terminal GST; dsDNA, one strand shown
# T6 sequence: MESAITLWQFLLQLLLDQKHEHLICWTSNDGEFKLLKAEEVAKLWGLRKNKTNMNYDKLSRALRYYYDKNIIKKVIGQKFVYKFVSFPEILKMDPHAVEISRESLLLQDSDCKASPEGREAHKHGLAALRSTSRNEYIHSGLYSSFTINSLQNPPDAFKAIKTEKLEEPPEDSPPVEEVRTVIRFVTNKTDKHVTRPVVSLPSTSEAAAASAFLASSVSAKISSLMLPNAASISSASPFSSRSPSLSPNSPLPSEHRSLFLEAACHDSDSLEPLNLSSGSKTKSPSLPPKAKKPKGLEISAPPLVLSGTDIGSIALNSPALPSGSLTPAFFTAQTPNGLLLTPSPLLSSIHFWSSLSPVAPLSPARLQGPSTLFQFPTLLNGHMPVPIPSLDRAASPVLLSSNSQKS
# Procedure, shortened: as §1
# [10] = target: T7, FEV (Homo sapiens, UniProt Q99581 1-238); conditions: protein: recombinant; tags: N-terminal GST; dsDNA, one strand shown
# T7 sequence: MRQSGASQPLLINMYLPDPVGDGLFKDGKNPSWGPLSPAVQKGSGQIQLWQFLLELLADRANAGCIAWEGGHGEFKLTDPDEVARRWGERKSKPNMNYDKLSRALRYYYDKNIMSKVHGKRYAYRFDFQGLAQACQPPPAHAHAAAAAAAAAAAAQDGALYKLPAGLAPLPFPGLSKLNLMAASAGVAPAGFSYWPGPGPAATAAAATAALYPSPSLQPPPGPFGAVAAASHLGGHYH
# Procedure, shortened: as §1
# [11] = target: ETV5 (Homo sapiens, UniProt P41161 1-510); conditions: protein: recombinant; tags: N-terminal GST; dsDNA, one strand shown
# Procedure, shortened: as §1
# [12] = target: HSF1 (Homo sapiens, UniProt Q00613 1-529); conditions: protein: recombinant; tags: N-terminal GST; chain copies: 3; dsDNA, one strand shown
# Procedure, shortened: as §1
# [13] = target: T8, SPIC (Homo sapiens, UniProt Q8N5J4 1-248); conditions: protein: recombinant; tags: N-terminal GST; dsDNA, one strand shown
# T8 sequence: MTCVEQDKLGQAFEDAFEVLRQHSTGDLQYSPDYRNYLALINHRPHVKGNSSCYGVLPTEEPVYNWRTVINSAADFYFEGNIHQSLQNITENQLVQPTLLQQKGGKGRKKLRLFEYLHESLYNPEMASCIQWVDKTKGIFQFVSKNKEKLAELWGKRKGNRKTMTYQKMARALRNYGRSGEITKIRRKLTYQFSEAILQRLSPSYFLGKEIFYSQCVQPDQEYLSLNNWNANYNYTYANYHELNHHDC
# Procedure, shortened: as §1
# [14] = target: ELF4 (Homo sapiens, UniProt Q99607 1-663); conditions: protein: recombinant; tags: N-terminal GST; dsDNA, one strand shown
# Procedure, shortened: as §1
# [15] = target: T9, ELK4 (Homo sapiens, UniProt P28324-2 1-405); conditions: protein: recombinant; tags: N-terminal GST; dsDNA, one strand shown
# T9 sequence: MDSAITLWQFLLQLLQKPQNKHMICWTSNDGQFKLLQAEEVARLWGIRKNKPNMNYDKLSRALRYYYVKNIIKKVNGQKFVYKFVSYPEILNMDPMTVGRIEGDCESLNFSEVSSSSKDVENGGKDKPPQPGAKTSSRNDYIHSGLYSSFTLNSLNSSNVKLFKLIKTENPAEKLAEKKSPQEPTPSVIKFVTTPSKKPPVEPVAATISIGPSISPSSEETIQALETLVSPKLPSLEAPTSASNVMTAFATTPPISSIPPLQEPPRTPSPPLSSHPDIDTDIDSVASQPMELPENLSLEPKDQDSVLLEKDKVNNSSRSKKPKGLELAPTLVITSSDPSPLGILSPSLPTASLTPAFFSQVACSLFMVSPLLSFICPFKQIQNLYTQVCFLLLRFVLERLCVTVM
# Procedure, shortened: as §1
# [16] = target: T10, ETV2 (Homo sapiens, UniProt O00321 1-342); conditions: protein: recombinant; tags: N-terminal GST; dsDNA, one strand shown
# T10 sequence: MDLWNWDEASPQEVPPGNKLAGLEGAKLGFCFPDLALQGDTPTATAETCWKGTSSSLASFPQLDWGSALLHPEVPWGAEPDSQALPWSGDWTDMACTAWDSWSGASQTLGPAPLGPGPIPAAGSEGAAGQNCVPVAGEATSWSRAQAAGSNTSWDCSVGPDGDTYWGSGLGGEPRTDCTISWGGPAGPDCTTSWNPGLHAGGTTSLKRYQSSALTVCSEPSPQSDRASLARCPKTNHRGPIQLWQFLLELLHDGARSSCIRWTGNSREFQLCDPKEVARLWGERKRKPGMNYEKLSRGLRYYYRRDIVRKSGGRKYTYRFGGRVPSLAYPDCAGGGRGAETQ
# Procedure, shortened: as §1
# [17] = target: T11, ELF3 (Homo sapiens, UniProt P78545 1-371); conditions: protein: recombinant; tags: N-terminal GST; dsDNA, one strand shown
# T11 sequence: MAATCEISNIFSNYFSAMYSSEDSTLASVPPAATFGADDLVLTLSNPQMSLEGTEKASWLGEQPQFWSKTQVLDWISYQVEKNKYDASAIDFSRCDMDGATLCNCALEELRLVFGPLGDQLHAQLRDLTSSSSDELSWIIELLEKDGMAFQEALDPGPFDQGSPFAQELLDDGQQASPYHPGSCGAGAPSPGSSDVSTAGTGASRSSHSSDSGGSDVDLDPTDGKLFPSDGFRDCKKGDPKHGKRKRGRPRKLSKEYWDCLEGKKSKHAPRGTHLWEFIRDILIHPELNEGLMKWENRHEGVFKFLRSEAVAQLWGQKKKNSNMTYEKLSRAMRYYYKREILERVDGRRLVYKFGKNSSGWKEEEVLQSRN
# Procedure, shortened: as §1
# [18] = target: CRX (Homo sapiens, UniProt O43186 1-299); conditions: protein: recombinant; tags: N-terminal GST; dsDNA, one strand shown
# Procedure, shortened: as §1
# [19] = target: ETV1 (Homo sapiens, UniProt P50549 1-477); conditions: protein: recombinant; tags: N-terminal GST; dsDNA, one strand shown
# Procedure, shortened: as §1
# Chain of ELF1 (P32519 whole entry): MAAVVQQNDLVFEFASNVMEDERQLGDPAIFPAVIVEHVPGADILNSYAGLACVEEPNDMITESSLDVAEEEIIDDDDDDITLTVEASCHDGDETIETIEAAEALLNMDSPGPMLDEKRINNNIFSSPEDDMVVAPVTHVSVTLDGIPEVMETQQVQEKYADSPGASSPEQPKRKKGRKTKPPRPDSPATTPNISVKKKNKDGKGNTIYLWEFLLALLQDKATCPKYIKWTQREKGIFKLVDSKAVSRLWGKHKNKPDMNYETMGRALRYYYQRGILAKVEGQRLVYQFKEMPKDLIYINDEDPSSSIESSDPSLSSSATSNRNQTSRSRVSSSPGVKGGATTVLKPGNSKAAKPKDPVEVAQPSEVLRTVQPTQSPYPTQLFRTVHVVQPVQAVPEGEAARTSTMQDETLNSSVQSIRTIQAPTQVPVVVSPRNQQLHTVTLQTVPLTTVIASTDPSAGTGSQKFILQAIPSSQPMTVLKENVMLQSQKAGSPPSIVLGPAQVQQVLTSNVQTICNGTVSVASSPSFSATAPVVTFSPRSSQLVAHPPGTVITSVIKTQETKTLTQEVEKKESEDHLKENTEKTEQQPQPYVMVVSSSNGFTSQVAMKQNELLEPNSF
# Chain of ELF4 (Q99607 whole entry): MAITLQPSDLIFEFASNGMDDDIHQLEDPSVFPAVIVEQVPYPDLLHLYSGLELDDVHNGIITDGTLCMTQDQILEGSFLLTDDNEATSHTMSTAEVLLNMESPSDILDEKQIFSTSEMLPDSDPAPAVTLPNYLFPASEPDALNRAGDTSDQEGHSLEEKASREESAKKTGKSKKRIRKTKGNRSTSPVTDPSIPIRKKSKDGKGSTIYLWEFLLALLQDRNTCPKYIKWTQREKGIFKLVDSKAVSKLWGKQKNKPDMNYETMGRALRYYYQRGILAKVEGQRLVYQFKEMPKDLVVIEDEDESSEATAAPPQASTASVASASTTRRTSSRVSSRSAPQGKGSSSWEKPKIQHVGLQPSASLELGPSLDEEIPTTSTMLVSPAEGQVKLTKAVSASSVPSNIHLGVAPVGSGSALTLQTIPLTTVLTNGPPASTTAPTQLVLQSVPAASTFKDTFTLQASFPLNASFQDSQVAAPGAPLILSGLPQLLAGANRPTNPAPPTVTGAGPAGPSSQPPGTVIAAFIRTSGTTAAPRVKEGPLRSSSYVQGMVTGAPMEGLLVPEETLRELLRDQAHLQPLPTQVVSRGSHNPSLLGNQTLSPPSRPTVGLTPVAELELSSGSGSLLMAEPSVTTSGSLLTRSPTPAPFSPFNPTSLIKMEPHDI
# Chain of HSF1 (Q00613 whole entry): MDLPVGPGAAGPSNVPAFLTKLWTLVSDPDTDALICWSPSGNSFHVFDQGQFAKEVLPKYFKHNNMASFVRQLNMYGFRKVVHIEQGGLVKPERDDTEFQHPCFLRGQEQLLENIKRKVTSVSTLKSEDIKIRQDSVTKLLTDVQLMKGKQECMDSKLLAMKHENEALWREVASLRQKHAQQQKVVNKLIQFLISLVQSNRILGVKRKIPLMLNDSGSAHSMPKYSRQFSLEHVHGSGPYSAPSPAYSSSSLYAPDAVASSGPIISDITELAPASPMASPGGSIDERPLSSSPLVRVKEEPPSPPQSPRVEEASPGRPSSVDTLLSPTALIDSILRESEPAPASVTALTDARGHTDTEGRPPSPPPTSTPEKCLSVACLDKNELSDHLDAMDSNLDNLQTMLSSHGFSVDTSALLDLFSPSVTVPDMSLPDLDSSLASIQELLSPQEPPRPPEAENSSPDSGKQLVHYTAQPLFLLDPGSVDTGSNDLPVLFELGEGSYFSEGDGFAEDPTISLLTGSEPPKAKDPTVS
# Chain of ETV5 (P41161 whole entry): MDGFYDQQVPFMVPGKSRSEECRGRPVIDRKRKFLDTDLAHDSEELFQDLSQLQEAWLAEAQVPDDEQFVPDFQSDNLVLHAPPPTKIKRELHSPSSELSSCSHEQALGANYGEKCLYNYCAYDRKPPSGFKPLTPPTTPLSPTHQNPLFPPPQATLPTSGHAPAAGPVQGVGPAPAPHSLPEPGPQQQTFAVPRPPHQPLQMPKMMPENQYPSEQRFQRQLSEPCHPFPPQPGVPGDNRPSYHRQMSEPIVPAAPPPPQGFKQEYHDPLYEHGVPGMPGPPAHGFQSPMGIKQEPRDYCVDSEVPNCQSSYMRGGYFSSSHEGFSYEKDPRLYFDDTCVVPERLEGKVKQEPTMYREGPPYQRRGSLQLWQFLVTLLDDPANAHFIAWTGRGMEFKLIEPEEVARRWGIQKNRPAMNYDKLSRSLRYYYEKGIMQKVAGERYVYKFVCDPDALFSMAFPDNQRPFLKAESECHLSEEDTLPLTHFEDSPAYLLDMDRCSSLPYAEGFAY
# Chain of ETV1 (P50549 whole entry): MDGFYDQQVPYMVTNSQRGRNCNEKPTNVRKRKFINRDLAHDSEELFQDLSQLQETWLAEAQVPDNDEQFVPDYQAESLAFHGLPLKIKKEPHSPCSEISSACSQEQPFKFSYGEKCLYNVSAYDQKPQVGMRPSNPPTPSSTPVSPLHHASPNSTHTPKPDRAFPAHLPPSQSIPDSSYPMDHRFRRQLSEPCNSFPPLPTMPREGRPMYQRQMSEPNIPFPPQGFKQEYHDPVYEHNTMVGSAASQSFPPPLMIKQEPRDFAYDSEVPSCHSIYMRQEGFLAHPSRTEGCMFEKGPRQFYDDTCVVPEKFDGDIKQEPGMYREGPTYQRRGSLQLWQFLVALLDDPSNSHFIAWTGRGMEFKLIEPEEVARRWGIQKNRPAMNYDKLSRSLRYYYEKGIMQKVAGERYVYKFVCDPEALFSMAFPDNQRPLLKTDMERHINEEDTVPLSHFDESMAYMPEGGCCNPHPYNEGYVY
# Chain of SPIB (Q01892 whole entry): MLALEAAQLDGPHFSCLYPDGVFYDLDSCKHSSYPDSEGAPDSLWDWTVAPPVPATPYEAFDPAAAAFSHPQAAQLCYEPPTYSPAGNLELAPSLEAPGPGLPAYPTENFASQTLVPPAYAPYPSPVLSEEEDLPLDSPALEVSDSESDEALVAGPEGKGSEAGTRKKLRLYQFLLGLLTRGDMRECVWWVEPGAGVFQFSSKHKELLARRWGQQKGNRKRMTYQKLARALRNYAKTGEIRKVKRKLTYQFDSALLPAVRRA
# Chain of CRX (O43186 whole entry): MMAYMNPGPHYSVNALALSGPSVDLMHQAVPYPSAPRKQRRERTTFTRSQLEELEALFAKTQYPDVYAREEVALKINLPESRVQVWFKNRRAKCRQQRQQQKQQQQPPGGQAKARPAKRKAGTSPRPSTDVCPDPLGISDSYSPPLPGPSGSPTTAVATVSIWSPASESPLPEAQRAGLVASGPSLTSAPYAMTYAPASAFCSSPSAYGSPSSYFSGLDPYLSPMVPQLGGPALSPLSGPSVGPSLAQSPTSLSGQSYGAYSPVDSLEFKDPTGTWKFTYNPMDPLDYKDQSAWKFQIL
sequence,measurement,setting,value
TTTTTG,binding signal,[1],"1.43 fold enrichment (6-mer frequency, TF over GST control)"
same,binding signal,[2],"1.29 fold enrichment (6-mer frequency, TF over GST control)"
same,binding signal,[3],"1.38 fold enrichment (6-mer frequency, TF over GST control)"
same,binding signal,[4],"1.33 fold enrichment (6-mer frequency, TF over GST control)"
same,binding signal,[5],"1.4 fold enrichment (6-mer frequency, TF over GST control)"
same,binding signal,[6],"1.27 fold enrichment (6-mer frequency, TF over GST control)"
same,binding signal,[7],"1.54 fold enrichment (6-mer frequency, TF over GST control)"
same,binding signal,[8],"1.5 fold enrichment (6-mer frequency, TF over GST control)"
same,binding signal,[9],"1.4 fold enrichment (6-mer frequency, TF over GST control)"
same,binding signal,[10],"1.33 fold enrichment (6-mer frequency, TF over GST control)"
same,binding signal,[11],"1.42 fold enrichment (6-mer frequency, TF over GST control)"
same,binding signal,[12],"1.24 fold enrichment (6-mer frequency, TF over GST control)"
same,binding signal,[13],"1.39 fold enrichment (6-mer frequency, TF over GST control)"
same,binding signal,[14],"1.45 fold enrichment (6-mer frequency, TF over GST control)"
same,binding signal,[15],"1.5 fold enrichment (6-mer frequency, TF over GST control)"
same,binding signal,[16],"1.51 fold enrichment (6-mer frequency, TF over GST control)"
same,binding signal,[17],"1.44 fold enrichment (6-mer frequency, TF over GST control)"
same,binding signal,[18],"1.31 fold enrichment (6-mer frequency, TF over GST control)"
same,binding signal,[19],"1.48 fold enrichment (6-mer frequency, TF over GST control)"

# — article PMC7862700, “An all-to-all approach to the identification of sequence-specific readers for epigenetic DNA modifications on cytosine”
